A short description of assay [1]: qHTS assay to identify small molecule agonists of H2AX (AID 1224845; active = well fitted activation curve with a large enough effect in the signal ratio in the repeat runs, not every such curve was filed as active; the % refers to the signal ratio). The procedure, abridged: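 Phospho-H2AX Ser139 measured by HTRF (ex 320 nm; em 665 and 620 nm) after 24 hr antibody incubation. Compounds, 15 concentrations, 0.76% DMSO, were applied to CHO-K1 cells for 3hr at 37C before lysis.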
A general note: Quantitative high-throughput screening tests each substance at several concentrations.

Assay [2] in a line: qHTS assay to identify small molecule agonists of the hypoxia (HIF-1) signaling pathway (AID 1224846; active = well fitted activation curve with a large enough effect in the signal ratio in the repeat runs, not every such curve was filed as active; the % refers to the signal ratio). The procedure, abridged: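 Steps: seed ME-180 HRE-bla cells (2,000/well, 0.5% dialyzed FBS); incubate 5 hrs at 37C; pin-transfer compounds or DMSO; incubate 17 hrs; add LiveBLAzer B/G substrate CCF4-AM; measure reporter activation by FRET.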
Assay [3] can be described thus: qHTS assay to identify small molecule agonists of H2AX - cell viability counter screen (AID 1224847; calls by dose curve; note: top concentration of the series differs between compounds; nearly all actives have a fitted effect of over 30% in size). An outline of the steps: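 We seed wild-type CHO-K1 cells overnight, treat them for 3 hr at 37C with compounds in 15-concentration series, and quantify remaining viability by CellTiter-Glo luminescence.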
The nature of assay [4]: qHTS RealTime-Glo MT Cell Viability Assay in HepG2 cells - 24 hour (AID 1224867). Note: nearly all actives have a fitted effect of over 50% in size. The procedure, abridged: (§1)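 HepG2 suspension premixed with RealTime-Glo reagents is plated at 600 cells per well and left 5 h at 37 C/5% CO2. Compounds in DMSO then go in, and bioluminescence reflecting viable cell number is recorded over 40 h.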
Assay [5] is described as follows: qHTS RealTime-Glo MT Cell Viability Assay in HEK293 cells - 32 hour (AID 1224868). Note: nearly all actives have a fitted effect of over 50% in size. Note: potency is the fitted concentration of half-maximal effect. The procedure, abridged:
(§2)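 Reads taken at 0, 8, 16, 24, 32 and 40 h from the same wells. HEK293 cells (600/well) carried RealTime-Glo reagents from seeding, with compound added after a 5 h settle at 37 C.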

Assay [6] is described as follows: A CellTox Green Cytotoxicity Assay to monitor cytotoxicity in HEK293 cells - 0 hour (AID 1224869). Note: nearly all actives have a fitted effect of over 50% in size. An outline of the steps:
(§3)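 Cytotoxicity was tracked continuously in HEK293 cells by a DNA-binding dye excluded from viable cells. Compounds were transferred in DMSO 5 h after seeding; fluorescence was recorded at intervals up to 40 h.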

A short description of assay [7]: qHTS RealTime-Glo MT Cell Viability Assay in HepG2 cells - 40 hour (AID 1224870). Note: nearly all actives have a fitted effect of over 50% in size. An outline of the steps:
(§4)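 Real-time viability: cells seeded at 600 per well together with NanoLuc and cell-permeant prosubstrate, compounds added after 5 h incubation. Luminescence tracked at 0, 8, 16, 24, 32 and 40 h of exposure.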

Assay [8] can be described thus: A CellTox Green Cytotoxicity Assay to monitor cytotoxicity in HEK293 cells - 40 hour (AID 1224871). Note: nearly all actives have a fitted effect of over 45% in size. Note: potency is the fitted concentration of half-maximal effect. The procedure, abridged:
as §3

The nature of assay [9]: qHTS RealTime-Glo MT Cell Viability Assay in HEK293 cells - 16 hour (AID 1224872). Note: nearly all actives have a fitted effect of over 50% in size. Note: potency is the fitted concentration of half-maximal effect. The procedure, abridged: as §2
Assay [10] in a line: qHTS RealTime-Glo MT Cell Viability Assay in HepG2 cells - 8 hour (AID 1224873). Note: nearly all actives have a fitted effect of over 55% in size. An outline of the steps: as §4
Assay [11] can be described thus: A CellTox Green Cytotoxicity Assay to monitor cytotoxicity in HEK293 cells - 24 hour (AID 1224875). Note: nearly all actives have a fitted effect of over 45% in size. An outline of the steps: as §3
A short description of assay [12]: A CellTox Green Cytotoxicity Assay to monitor cytotoxicity in HepG2 cells - 16 hour (AID 1224876). Note: nearly all actives have a fitted effect of over 45% in size. The procedure, abridged:
(§5)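 Real-time, homogeneous cytotoxicity readout: dead-cell DNA staining by CellTox Green in HepG2 monolayers, fluorescence measured at timed intervals up to 40 h of continuous compound exposure.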

A short description of assay [13]: qHTS RealTime-Glo MT Cell Viability Assay in HepG2 cells - 32 hour (AID 1224877). Note: nearly all actives have a fitted effect of over 55% in size. An outline of the steps:
as §1

The nature of assay [14]: A CellTox Green Cytotoxicity Assay to monitor cytotoxicity in HepG2 cells - 24 hour (AID 1224878). Note: nearly all actives have a fitted effect of over 45% in size. An outline of the steps:
as §5

The nature of assay [15]: A CellTox Green Cytotoxicity Assay to monitor cytotoxicity in HepG2 cells - 40 hour (AID 1224879). Note: nearly all actives have a fitted effect of over 40% in size. The procedure, abridged: as §5
Assay [16] can be described thus: qHTS RealTime-Glo MT Cell Viability Assay in HEK293 cells - 0 hour (AID 1224880). The procedure, abridged:
(§6)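 Nonlytic bioluminescent viability monitoring. HEK293 at 600 cells/well with reagent; 5 h settle; compound transfer by pintool; plates held at 37 C and read at set time points.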

Assay [17] in a line: qHTS RealTime-Glo MT Cell Viability Assay in HEK293 cells - 40 hour (AID 1224874). Note: nearly all actives have a fitted effect of over 50% in size. Note: potency is the fitted concentration of half-maximal effect. Conditions: RealTime-Glo luminescence; max response: stronger effect = lower value. An outline of the steps: as §6
The nature of assay [18]: A CellTox Green Cytotoxicity Assay to monitor cytotoxicity in HEK293 cells - 32 hour (AID 1224881). Note: nearly all actives have a fitted effect of over 40% in size. Note: potency is the fitted concentration of half-maximal effect. The procedure, abridged: as §3
Assay [19] in a line: qHTS assay to identify small molecule agonists of the estrogen related receptor (ERR) signaling pathway from Tox21 library (AID 1224849; calls by dose curve; note: nearly all actives have a fitted effect of over 15% in size). The conditions noted are these: ERR reporter cell line, ONE-Glo luciferase, 18 h; at 92.4 µM (top of the series) unless noted. An outline of the steps:
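Agonist signal is luciferase luminescence from an ERR reporter cell line treated 18 h at 37 C with DMSO-dissolved compounds, read 30 min after ONE-Glo addition at room temperature.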

Assay [20] is described as follows: qHTS assay to identify small molecule antagonists of the estrogen related receptor (ERR) signaling pathway from Tox21 library (AID 1224848). Note: nearly all actives have a fitted effect of over 50% in size. An outline of the steps:
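Antagonist-mode screen of the Tox21 10K library in an NTP-provided ERR reporter cell line; 18 h compound exposure at 37 C, luminescence measured with ONE-Glo.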

Values joined by “and” are separate entries in the source; they are usually repeats but may differ in a detail not shown here. Identical values can stand only once. Values without a mark were called inactive. Inconclusive results are not listed. Active and inactive are the calls of the source. Unless noted, calls come from the whole dose curve; as a rule, active = well fitted curve in the direction sought with a large enough effect in the repeat runs; inconclusive = weak or mixed curves; inactive = no such curve, though single readings can be large; an effect the other way counts as inactive or inconclusive.
% is set by controls: 0 for no effect and ±100 for the full control effect.

As to `COC(N)=O`, the Potency result in assay [1], in assay [3], in assay [4], in assay [5], in assay [6] and in [7] was “inactive” in each case. Besides, the Potency result in assay [8], in assay [9], in [10], in assay [11], in assay [12] and in assay [13] was “inactive” each time. For the same molecule, the Potency entry in assay [14], in assay [15] and in assay [16] was “inactive” each time. The molecule was called inactive in assay [2].
As for `Nc1nc(N)nc(N)n1`, the Potency entry in assay [1], in assay [3], in assay [4], in [5], in [6] and in assay [7] was “inactive” throughout. For the same molecule, the Potency result in assay [9], in assay [10], in [11], in [12], in assay [13] and in assay [14] was “inactive” each time. Also, the Potency entry in assay [15], in assay [16] and in assay [18] was “inactive” each time. Further, the call in assay [2] was inactive. In addition, the max response in assay [17] is 14.5%.
For `CCCCCCCCOC(=O)c1ccc(C(=O)OCCCCCCCC)c(C(=O)OCCCCCCCC)c1`, the Potency result in [1], in [3], in assay [4], in [5], in [6] and in assay [7] was “inactive” each time. For the same molecule, the Potency entry in assay [8], in assay [9], in assay [10], in assay [11], in assay [12] and in assay [13] was “inactive” in each case. Besides, the Potency result in assay [14], in assay [15], in [16] and in [18] was “inactive” throughout. Besides, the call in [2] was inactive. In addition, the max response in assay [17] was -3.25%.
In the case of `O=C(NC(=O)c1c(F)cccc1F)Nc1cc(Cl)c(Oc2ncc(C(F)(F)F)cc2Cl)c(Cl)c1`, the Potency result in assay [1], in assay [3], in assay [6], in [8], in [10] and in [11] was “inactive” each time. In addition, the Potency entry in assay [12], in assay [13], in assay [14], in assay [15], in [16] and in [18] was “inactive” each time. Moreover, in assay [2], the molecule was called inactive.
Take `O=C1C(Cl)C(CCl)CN1c1cccc(C(F)(F)F)c1` (centres undefined): the Potency result in [1], in assay [4], in [6], in assay [7], in [8] and in assay [10] was “inactive” in each case. For the same molecule, the Potency result in assay [11], in assay [12], in assay [13], in assay [14], in [15] and in [18] was “inactive” each time. Besides, the outcome in assay [2] was inactive. In [19], the activity change, positive = activation was -29.4%. Besides, the Potency in assay [5], in [9] and in assay [17] was 24.5 µM (active) throughout.
On to `CCCN(CC1CC1)c1c([N+](=O)[O-])cc(C(F)(F)F)cc1[N+](=O)[O-]`, for which the Potency entry in assay [1], in assay [3], in assay [4], in assay [5], in [6] and in assay [7] was “inactive” each time. The Potency entry in assay [10], in [11], in assay [12], in assay [13], in [14] and in [15] was “inactive” throughout. Also, the Potency result in assay [16] and in [18] was “inactive” in each case. In addition, the outcome in assay [2] was inactive. Besides, the max response in [17] was 9.65%.
In the case of `Brc1ccc(Oc2ccccc2)cc1`, the Potency entry in assay [1], in [20], in assay [4], in [5], in [6] and in assay [9] was “inactive” each time. Moreover, the Potency entry in assay [10], in assay [12], in assay [13], in [14], in [15] and in assay [16] was “inactive” in each case. Further, the molecule was called inactive in [2]. In [19], the activity change, positive = activation was -18.4% and 0.436%. Moreover, the Potency was 44.7 µM (active) and 21.9 µM (active) in [8]; 50.2 µM (active) and 21.9 µM (active) in assay [18].
Consider `CC1C(=O)C[C@]2(C(C)C)C[C@H]12` (some centres undefined), for which the Potency entry in [1], in assay [3], in [4], in [5], in assay [6] and in assay [8] was “inactive” in each case. For the same molecule, the Potency result in assay [9], in assay [10], in assay [11], in assay [12], in [13] and in assay [14] was “inactive” in each case. In addition, the Potency result in assay [15], in [16] and in assay [18] was “inactive” throughout. Moreover, the result in assay [2] was inactive.

These data come from PubChem BioAssay (Tox21).
